Holding throughout (experiment): DAPPL (digital affinity profiling via proximity ligation, sequencing); 10 mM Tris-HCl pH 7.5, 50 mM NaCl, 1 mM DTT, 4% glycerol, room temperature, 30 min; GST-TFs on glutathione beads, 16-mer random dsDNA library, 0.1% formaldehyde crosslink after washing; high values mean tight binding
Details in all cases: protein: recombinant; tags: N-terminal GST; dsDNA, one strand shown

For test [1], the target named is T1, ELK1 (Homo sapiens, UniProt P19419 1-428).
T1 sequence: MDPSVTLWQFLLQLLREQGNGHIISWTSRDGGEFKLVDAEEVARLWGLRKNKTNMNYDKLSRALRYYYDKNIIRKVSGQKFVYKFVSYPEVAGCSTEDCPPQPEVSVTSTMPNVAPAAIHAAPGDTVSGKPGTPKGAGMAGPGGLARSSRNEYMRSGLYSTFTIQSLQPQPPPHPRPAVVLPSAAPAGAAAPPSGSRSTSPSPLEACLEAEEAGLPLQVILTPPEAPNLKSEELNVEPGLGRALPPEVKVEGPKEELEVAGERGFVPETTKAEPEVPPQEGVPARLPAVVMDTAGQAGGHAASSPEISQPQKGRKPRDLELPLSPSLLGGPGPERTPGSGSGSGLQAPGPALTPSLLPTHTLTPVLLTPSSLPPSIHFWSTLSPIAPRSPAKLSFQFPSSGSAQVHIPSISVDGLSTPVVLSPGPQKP
In outline:
(§1)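 Beads coated with glutathione captured GST-fused human transcription factors that had been expressed in yeast, and the factors were then given DNA barcodes and pooled with a tag-only sample. The pools were incubated with 200 nmole of a random double-stranded 16-mer DNA library in Tris/NaCl/DTT/glycerol buffer for 30 min at room temperature, washed, crosslinked with 0.1% formaldehyde and proximity-ligated with BsaI/T4 ligase at 37 °C for 1 h. PCR amplification and Illumina NextSeq500 sequencing came last. Binding signal is each hexamer's read frequency for a factor divided by its frequency for the tag-only sample.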

Test [2] has as its target T2, GABPA (Homo sapiens, UniProt Q06546 1-454).
T2 sequence: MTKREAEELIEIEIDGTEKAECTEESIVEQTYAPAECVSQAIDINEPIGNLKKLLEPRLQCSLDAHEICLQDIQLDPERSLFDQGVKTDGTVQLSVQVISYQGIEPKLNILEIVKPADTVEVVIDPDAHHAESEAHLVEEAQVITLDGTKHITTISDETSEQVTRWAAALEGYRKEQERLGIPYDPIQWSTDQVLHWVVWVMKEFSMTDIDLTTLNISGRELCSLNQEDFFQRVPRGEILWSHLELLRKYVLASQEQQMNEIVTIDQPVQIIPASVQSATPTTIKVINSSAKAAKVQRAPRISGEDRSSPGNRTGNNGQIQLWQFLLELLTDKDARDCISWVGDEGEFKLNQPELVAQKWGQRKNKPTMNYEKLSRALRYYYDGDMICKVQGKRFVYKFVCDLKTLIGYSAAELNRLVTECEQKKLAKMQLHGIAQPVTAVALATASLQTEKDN
In outline:
as §1

The target of test [3] is T3, ERG (Homo sapiens, UniProt P11308 1-479).
T3 sequence: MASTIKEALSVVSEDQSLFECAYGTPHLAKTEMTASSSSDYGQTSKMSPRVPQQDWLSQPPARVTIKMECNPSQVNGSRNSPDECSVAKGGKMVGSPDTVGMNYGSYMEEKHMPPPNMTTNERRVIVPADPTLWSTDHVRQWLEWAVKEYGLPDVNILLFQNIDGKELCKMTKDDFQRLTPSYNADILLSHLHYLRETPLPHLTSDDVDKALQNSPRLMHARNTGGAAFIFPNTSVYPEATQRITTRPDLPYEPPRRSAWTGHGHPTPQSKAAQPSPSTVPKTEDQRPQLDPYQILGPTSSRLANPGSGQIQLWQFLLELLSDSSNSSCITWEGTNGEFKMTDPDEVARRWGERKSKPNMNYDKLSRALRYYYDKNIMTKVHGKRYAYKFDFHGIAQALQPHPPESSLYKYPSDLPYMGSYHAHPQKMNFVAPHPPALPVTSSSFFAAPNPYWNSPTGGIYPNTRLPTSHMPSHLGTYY
In outline:
as §1

In test [4] the target is ELF1 (Homo sapiens, UniProt P32519 1-619). The gist of the method:
as §1

Test [5] deals with T4, EHF (Homo sapiens, UniProt Q9NZC4 1-300).
T4 sequence: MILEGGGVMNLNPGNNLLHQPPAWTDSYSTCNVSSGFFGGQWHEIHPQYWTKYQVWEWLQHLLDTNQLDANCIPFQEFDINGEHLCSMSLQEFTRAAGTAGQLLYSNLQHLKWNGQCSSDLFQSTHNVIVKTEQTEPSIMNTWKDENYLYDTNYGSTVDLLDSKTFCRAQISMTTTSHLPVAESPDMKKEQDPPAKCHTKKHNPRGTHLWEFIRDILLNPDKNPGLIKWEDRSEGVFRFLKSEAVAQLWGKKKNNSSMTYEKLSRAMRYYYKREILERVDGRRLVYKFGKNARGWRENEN
The gist of the method: as §1

Test [6] has as its target SPI1 (Homo sapiens, UniProt P17947 1-270). In outline:
as §1

Test [7] has as its target SPIB (Homo sapiens, UniProt Q01892 1-262). The gist of the method: as §1
The target of test [8] is ETV5 (Homo sapiens, UniProt P41161 1-510). In outline: as §1
Test [9] has as its target ELF4 (Homo sapiens, UniProt Q99607 1-663). In outline:
as §1

For test [10], the target named is T5, ELK4 (Homo sapiens, UniProt P28324-2 1-405).
T5 sequence: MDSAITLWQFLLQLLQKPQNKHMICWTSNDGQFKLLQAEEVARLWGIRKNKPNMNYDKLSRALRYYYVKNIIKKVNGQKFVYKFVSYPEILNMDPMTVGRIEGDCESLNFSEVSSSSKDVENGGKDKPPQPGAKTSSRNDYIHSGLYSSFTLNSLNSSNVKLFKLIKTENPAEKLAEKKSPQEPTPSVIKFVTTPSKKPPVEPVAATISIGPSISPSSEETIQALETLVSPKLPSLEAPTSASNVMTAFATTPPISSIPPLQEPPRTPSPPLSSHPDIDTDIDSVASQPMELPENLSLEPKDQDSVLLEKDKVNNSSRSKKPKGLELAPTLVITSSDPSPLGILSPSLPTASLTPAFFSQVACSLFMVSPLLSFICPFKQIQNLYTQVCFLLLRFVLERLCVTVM
The gist of the method: as §1

The target in test [11] is ETV1 (Homo sapiens, UniProt P50549 1-477). The gist of the method: as §1
Test [12] addresses T6, ERF (Homo sapiens, UniProt P50548 1-548).
T6 sequence: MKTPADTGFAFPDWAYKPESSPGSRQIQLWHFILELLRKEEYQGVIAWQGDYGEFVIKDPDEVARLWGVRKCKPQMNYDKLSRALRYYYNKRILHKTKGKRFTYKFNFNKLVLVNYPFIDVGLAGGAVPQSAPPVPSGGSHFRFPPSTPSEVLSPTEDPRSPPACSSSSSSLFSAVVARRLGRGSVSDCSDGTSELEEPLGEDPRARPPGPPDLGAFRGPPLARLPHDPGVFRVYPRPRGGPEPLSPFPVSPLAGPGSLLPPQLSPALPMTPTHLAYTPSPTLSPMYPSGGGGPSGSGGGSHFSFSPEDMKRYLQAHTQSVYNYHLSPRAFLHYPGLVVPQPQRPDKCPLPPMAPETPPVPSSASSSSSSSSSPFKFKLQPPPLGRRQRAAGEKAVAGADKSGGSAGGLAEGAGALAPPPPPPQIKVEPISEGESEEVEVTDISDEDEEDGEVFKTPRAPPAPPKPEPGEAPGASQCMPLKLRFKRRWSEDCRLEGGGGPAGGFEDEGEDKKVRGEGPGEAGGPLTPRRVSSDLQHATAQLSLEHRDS
In outline:
as §1

Test [13] concerns the target T7, ETV3L (Homo sapiens, UniProt Q6ZN32 1-361).
T7 sequence: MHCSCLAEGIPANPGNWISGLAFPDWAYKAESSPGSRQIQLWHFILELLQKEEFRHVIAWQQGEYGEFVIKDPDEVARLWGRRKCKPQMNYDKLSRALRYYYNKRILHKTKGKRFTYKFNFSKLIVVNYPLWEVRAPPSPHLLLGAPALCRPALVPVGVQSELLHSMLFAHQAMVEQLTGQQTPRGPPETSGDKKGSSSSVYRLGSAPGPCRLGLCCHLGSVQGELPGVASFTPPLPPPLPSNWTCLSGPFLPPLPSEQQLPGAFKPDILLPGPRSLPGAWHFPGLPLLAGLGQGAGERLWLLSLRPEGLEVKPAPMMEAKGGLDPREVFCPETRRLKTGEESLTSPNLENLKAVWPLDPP
The gist of the method: as §1

The target in test [14] is T8, ETS2 (Homo sapiens, UniProt P15036 1-469).
T8 sequence: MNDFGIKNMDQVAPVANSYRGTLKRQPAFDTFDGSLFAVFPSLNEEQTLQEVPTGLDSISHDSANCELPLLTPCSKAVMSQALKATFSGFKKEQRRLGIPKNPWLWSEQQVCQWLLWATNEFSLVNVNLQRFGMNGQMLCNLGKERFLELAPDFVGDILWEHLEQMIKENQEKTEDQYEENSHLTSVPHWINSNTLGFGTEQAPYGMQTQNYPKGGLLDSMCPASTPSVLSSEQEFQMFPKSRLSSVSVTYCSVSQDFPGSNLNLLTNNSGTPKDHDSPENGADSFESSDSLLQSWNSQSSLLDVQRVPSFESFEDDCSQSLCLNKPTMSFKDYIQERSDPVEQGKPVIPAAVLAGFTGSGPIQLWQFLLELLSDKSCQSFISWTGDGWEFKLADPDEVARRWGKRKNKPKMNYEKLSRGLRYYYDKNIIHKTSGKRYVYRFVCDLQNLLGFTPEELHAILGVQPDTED
The gist of the method: as §1

The target of test [15] is T9, ETV7 (Homo sapiens, UniProt Q9Y603 1-341).
T9 sequence: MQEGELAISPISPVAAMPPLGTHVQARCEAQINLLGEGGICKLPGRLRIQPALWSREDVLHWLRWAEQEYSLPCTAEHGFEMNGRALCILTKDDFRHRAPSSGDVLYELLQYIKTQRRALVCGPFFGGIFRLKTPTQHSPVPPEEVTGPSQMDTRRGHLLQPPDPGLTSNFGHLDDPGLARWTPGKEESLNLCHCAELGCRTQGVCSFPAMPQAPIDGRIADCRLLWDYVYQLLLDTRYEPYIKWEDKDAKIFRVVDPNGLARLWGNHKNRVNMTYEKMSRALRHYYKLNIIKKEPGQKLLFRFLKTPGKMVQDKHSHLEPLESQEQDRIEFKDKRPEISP
The gist of the method:
as §1

Test [16] deals with T10, ETV3 (Homo sapiens, UniProt P41162-2 1-143).
T10 sequence: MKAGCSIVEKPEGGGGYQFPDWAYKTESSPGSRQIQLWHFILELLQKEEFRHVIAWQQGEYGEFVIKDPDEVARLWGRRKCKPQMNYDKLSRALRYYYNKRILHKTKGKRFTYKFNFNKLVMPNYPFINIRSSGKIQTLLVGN
In outline:
as §1

The target in test [17] is ETV6 (Homo sapiens, UniProt P41212 1-452). In outline: as §1

Drawing on article PMC7862700, “An all-to-all approach to the identification of sequence-specific readers for epigenetic DNA modifications on cytosine”, this text covers binding signal for one sequence.

Chain of ELF4 (Q99607 whole entry): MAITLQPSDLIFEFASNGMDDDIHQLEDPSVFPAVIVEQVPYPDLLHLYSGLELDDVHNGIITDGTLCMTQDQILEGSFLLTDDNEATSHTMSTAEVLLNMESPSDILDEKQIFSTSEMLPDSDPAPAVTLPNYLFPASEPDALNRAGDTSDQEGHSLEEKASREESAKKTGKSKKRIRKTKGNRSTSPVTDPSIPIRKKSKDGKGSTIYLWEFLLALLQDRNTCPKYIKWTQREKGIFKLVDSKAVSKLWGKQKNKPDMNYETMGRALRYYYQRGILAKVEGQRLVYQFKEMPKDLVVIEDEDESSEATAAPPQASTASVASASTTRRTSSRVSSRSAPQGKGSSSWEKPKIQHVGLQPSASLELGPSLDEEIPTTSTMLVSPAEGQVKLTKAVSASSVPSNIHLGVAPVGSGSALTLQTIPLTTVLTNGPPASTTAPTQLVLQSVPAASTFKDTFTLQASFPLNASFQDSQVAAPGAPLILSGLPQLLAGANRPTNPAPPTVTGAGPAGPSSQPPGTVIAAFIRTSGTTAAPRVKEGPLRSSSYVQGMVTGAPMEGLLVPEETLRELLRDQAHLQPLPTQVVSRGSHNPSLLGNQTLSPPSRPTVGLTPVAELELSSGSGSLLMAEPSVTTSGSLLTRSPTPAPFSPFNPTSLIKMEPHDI
Chain of ETV5 (P41161 whole entry): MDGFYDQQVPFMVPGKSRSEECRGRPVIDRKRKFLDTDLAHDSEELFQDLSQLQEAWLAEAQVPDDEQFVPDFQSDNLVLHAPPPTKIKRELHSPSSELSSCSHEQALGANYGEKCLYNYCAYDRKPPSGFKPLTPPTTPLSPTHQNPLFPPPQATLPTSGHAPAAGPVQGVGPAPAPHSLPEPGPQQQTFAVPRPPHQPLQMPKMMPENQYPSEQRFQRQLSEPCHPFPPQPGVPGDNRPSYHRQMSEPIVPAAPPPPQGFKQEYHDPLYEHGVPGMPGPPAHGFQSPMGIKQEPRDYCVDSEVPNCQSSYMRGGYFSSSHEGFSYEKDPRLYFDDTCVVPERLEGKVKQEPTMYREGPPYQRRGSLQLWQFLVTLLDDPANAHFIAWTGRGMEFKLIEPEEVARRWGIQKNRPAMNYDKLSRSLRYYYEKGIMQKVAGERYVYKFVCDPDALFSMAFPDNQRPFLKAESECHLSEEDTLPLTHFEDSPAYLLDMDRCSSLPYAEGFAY
Chain of ELF1 (P32519 whole entry): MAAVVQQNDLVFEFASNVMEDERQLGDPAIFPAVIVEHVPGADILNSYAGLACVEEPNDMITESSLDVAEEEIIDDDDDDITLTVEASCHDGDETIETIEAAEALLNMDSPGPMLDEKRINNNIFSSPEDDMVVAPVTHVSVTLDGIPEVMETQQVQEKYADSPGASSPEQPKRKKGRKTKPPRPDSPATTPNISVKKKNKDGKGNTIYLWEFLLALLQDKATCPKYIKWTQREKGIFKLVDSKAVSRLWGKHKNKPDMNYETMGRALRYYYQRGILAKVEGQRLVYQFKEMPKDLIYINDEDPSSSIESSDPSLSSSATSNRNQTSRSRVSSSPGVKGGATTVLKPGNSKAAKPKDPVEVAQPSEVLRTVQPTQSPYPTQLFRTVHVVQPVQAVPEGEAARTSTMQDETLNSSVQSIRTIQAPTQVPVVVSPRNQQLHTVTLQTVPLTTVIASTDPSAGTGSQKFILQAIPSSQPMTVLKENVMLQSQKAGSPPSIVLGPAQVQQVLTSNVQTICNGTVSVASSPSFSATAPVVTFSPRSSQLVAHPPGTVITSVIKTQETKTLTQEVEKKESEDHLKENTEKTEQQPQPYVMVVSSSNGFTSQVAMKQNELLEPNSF
Chain of ETV1 (P50549 whole entry): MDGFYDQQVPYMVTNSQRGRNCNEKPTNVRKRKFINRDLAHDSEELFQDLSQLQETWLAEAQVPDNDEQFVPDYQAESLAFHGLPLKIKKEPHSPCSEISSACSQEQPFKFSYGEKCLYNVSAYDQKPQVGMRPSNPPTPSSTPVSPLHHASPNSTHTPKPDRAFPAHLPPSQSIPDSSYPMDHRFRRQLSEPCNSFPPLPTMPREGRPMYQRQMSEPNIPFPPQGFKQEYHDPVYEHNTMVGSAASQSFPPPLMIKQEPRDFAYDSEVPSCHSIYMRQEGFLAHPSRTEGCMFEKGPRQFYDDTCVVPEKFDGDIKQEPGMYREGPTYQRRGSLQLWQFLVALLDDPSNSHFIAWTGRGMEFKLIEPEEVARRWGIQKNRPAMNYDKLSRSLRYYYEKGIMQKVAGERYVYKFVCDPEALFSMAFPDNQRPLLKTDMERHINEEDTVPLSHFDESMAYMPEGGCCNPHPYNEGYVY
Chain of ETV6 (P41212 whole entry): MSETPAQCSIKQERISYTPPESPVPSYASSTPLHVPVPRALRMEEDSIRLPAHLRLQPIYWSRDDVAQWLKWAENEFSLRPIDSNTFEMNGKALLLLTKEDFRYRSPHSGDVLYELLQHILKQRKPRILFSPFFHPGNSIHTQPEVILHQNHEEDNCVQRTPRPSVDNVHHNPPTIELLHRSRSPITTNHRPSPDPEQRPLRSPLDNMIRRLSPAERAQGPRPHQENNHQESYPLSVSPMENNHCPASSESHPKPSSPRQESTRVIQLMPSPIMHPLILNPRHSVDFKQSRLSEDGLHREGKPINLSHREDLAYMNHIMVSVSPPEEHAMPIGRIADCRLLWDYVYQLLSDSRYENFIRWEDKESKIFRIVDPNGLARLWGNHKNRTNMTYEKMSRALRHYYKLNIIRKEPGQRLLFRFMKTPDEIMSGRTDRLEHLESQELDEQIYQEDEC
Chain of SPIB (Q01892 whole entry): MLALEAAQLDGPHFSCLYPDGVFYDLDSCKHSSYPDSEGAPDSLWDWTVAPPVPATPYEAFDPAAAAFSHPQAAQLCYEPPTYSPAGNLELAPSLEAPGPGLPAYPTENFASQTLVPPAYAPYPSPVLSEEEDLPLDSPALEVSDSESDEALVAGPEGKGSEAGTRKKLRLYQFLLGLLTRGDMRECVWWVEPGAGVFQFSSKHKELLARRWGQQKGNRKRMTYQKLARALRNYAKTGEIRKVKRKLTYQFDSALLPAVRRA

Take GTAGCT: the binding signal in [1] is 1.08 fold enrichment (6-mer frequency, TF over GST control); in test [2] it was 1.12 fold enrichment (6-mer frequency, TF over GST control); in [3] it was 1.05 fold enrichment (6-mer frequency, TF over GST control); in [4] it was 1.06 fold enrichment (6-mer frequency, TF over GST control); in [5], 1.12 fold enrichment (6-mer frequency, TF over GST control); in [6], 1.09 fold enrichment (6-mer frequency, TF over GST control). Further, the binding signal in test [7] is 1.18 fold enrichment (6-mer frequency, TF over GST control); in test [8], 1.14 fold enrichment (6-mer frequency, TF over GST control); in [9] it was 1.1 fold enrichment (6-mer frequency, TF over GST control); in [10], 1.17 fold enrichment (6-mer frequency, TF over GST control); in [11], 1.13 fold enrichment (6-mer frequency, TF over GST control); in [12], 1.1 fold enrichment (6-mer frequency, TF over GST control). In addition, the binding signal in test [13] is 1.08 fold enrichment (6-mer frequency, TF over GST control); in test [14], 1.13 fold enrichment (6-mer frequency, TF over GST control); in test [15] it was 1.12 fold enrichment (6-mer frequency, TF over GST control); in test [16] it was 1.09 fold enrichment (6-mer frequency, TF over GST control); in [17], 1.06 fold enrichment (6-mer frequency, TF over GST control).
